Each structure is given as a SMILES string. This is part of a sample that, as a whole, favours compounds with a hit. Of some 79,000 tested, about 15% had one in any assay. Unmarked numbers belong to inactive results. Active and inactive are the calls of the source. No stated cut-off is given here; in the data, active means growth inhibition above about 70%; inactive means the rest.

Test [1] in a line: NCI Yeast Anticancer Drug Screen. Data for the rad50 strain (AID 155).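 Further: 0% = growth of vehicle-only cultures of the same strain.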 Particulars: S. cerevisiae rad50 strain growth inhibition; at 50.0 µM; hits give high values. In a few lines:
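A DNA repair-deficient yeast mutant serves as the test organism; compound-induced growth inhibition is calculated against vehicle-treated cells.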

A short description of test [2]: NCI Yeast Anticancer Drug Screen. Data for the mec2-1 strain (AID 157). The following applies: S. cerevisiae mec2-1 strain, at 50.0 µM, hits give high values. In a few lines:
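Yeast mec2-1 mutant treated with compound. Readout: growth inhibition vs vehicle controls.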

Test [3] is described as follows: NCI Yeast Anticancer Drug Screen. Data for the sgs1 mgt1 strain (AID 161).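 Further: 0% = growth of cultures given vehicle only.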 The following applies: S. cerevisiae sgs1 mgt1 strain, at 50.0 µM, hits give high values. In a few lines:
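Read-out: growth inhibition vs vehicle controls. Cells: mutant yeast strain deficient in DNA damage repair.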

The nature of test [4]: NCI Yeast Anticancer Drug Screen. Data for the cln2 rad14 strain (AID 165).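 Further: 0% = growth equal to vehicle treated cultures.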 Particulars: S. cerevisiae cln2 rad14 strain, at 50.0 µM, hits give high values. In a few lines:
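cln2 rad14 yeast strain; compound exposure; growth inhibition read vs vehicle controls.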

Test [5] can be described thus: NCI Yeast Anticancer Drug Screen. Data for the bub3 strain (AID 167). The following applies: S. cerevisiae bub3 mutant strain, at 50.0 µM, hits give high values. In short, it runs like this:
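Inhibition values come from growth of compound-treated mutant yeast normalised to vehicle-treated controls.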

The nature of test [6]: NCI Yeast Anticancer Drug Screen. Data for the mlh1 rad18 strain (AID 175). The following applies: S. cerevisiae mlh1 rad18 strain growth inhibition; at 50.0 µM; hits give high values. In a few lines:
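Yeast w/ defined DNA-repair lesions; compound exposure; growth vs vehicle controls → % inhibition.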

For `CN(C)c1ccc(/C=C(/C(=O)O)c2csc(-c3nc(/C(=C\c4ccc(N(C)C)cc4)C(=O)O)cs3)n2)cc1`, the growth inhibition in test [1] was 34.8%; in test [2], 9.45%; in test [3], 10.2%; in test [4] it was -19.8%; in test [5] it was 13.2%; in test [6], 25.4%.

Take `O=[N+]([O-])c1cc(Br)ccc1N1CCCCC1`: the growth inhibition in test [1] is -3.15%; in test [2], -3.55%; in test [3] it was 2.25%; in test [4], -18.1%; in test [5], 17.9%; in test [6], -20.8%.

Consider `CC(C)=CCC1=C(O)[C@@](O)(CC=C(C)C)C(=O)C(C(=O)CC(C)C)=C1O`, for which the growth inhibition in test [1] is 28.2%; in test [2] it was 7.95%; in test [3] it was 31.7%; in test [4], 26.4%; in test [5], 35.2%; in test [6] it was 29.6%.

For the molecule `CCOC(=O)C1=C(C)C/C(=N/NC(N)=O)CC1`, the growth inhibition in test [1] is 6.35%; in test [2], -17.9%; in test [3], -0.95%; in test [4], 0.05%; in test [5] it was -0.95%; in test [6] it was -7.85%.

Consider `CCCCOC(=O)CNC(=O)OC/C=C/C#CC#C/C=C/COC(=O)NCC(=O)OCCCC`, for which the growth inhibition in test [1] is -20.2%; in test [2], -35.8%; in test [3] it was -24.4%; in test [4] it was -17.9%; in test [5], 0.3%; in test [6], -19.9%.

On to `COC[C@H]1C(=O)NCC(=O)N2N=CCC[C@H]2C(=O)N(O)[C@H](C)C(=O)O[C@@H](C(C)C)[C@H](NC(=O)[C@@](C)(O)[C@]2(O)CC[C@@H](CC(C)C)[C@H](C)O2)C(=O)N2NCCC[C@@H]2C(=O)N1O`, for which the growth inhibition is 91.8% (active) in test [1]; 93.6% (active) in test [2]; 93.7% (active) in test [3]; 91.2% (active) in test [4]; 93.2% (active) in test [5]; 92.1% (active) in test [6].

Regarding `CCOC(=O)c1ccc(N=Cc2ccc(N(CCC#N)S(=O)(=O)c3ccccc3)cc2C)cc1`, the growth inhibition in test [1] is -3.9%; in test [2], 15.1%; in test [3], -20%; in test [4], 6.95%; in test [5], 2.95%; in test [6] it was -3.95%.

Consider `CC(=O)N(C)CCCCCCN(C)C(C)=O`, for which the growth inhibition was 8.95% in test [1]; 8.05% in test [2]; 10.7% in test [3]; 3.05% in test [4]; 7.2% in test [5]; 9.35% in test [6].

Consider `Cc1cc2c(c([N+](=O)[O-])c1C)C(=O)C(Br)=C(Br)C2=O`, for which the growth inhibition was 15.7% in test [1]; 10.4% in test [2]; 21.5% in test [3]; 34.7% in test [4]; 5.9% in test [5]; 36.2% in test [6].

`NC1C=NNC1=O` (stereo not given): the growth inhibition in test [1] was -11.1%; in test [2] it was -7.95%; in test [3], -9.5%; in test [4] it was -13.2%; in test [5] it was -10.1%; in test [6], -23.9%.

As for `c1cc2cc(C3=NCCN3)[nH]c2cc1C1=NCCN1`, the growth inhibition in test [1] is 12.8%; in test [2], 35.4%; in test [3] it was 29.1%; in test [4], 43.5%; in test [5] it was 18.6%; in test [6], 26.2%.

For the molecule `N#C/C=C\c1ccc(C#N)cc1`, the growth inhibition was 28.1% in test [1]; -1.5% in test [2]; 20.3% in test [3]; 6.85% in test [4]; 25.1% in test [5]; 19.9% in test [6].

In the case of `[N-]=[N+]=NC12CC3CC4C5CC(CC41)CC2[C@H]5C3`, the growth inhibition was 13.1% in test [1]; -5.35% in test [2]; -6.1% in test [3]; -0.55% in test [4]; -17.1% in test [5]; -14.4% in test [6].

With `C/C=C/C(=O)Oc1ccccc1/C=C/C(=O)CCCCCC`, the growth inhibition is 15.2% in test [1]; 11.1% in test [2]; 23.6% in test [3]; 8.25% in test [4]; 10.9% in test [5]; 10.9% in test [6].

For `O=C(O)Cc1ccc2c(c1)C(=O)C(=O)N2`, the growth inhibition in test [1] is 18.6%; in test [2] it was 18.6%; in test [3] it was 7.05%; in test [4] it was -8.75%; in test [5], -18.7%; in test [6] it was 15.1%.

In the case of `CC(=O)NC1c2ccccc2CCC1OC(C)=O` (stereo not given), the growth inhibition in test [1] was -16.4%; in test [2], -8.05%; in test [3] it was 22.9%; in test [4], -1.8%; in test [5] it was -8.55%; in test [6], -34.8%.

Regarding `c1ccc(C2=C(c3ccccn3)N=c3ccccc3=c3ccccc3=N2)nc1`, the growth inhibition is 2.4% in test [1]; 14.2% in test [2]; -1.15% in test [3]; -48.6% in test [4]; 3.65% in test [5]; -8.9% in test [6].

With `OCCn1c2ccccc2c2ccccc21`, the growth inhibition in test [1] is 20.2%; in test [2], -2.65%; in test [3], 18.6%; in test [4], -17.2%; in test [5], 14%; in test [6], -0.7%.

On to `O=S(O)CCCSSSCCCS(=O)O`, for which the growth inhibition in test [1] is 26.1%; in test [2] it was 20.9%; in test [3], 45.5%; in test [4], 37%; in test [5], 20%; in test [6], 38.6%.

As for `O=[N+]([O-])c1cc(Br)c(F)cc1F`, the growth inhibition in test [1] is -22.2%; in test [2] it was 4.85%; in test [3], -5.2%; in test [4] it was -32.2%; in test [5], -2.55%; in test [6], 31.1%.

The values are drawn from PubChem BioAssay (NCI).
